Measured values: article PMC11006913
Changes are numbered by the printed parent chain.

Key:
Assay in all cases: PBM; 200 nM protein, PBS
Details in all cases: dsDNA, one strand shown
[1] = target: HOXB4 (Homo sapiens, UniProt P17483 148-234)
[2] = target: T1, VENTX (Homo sapiens, UniProt O95231 78-163, R121Q)
T1 sequence: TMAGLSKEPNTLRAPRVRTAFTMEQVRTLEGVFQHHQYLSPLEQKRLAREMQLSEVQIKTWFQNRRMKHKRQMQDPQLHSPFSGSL

[3] = target: HOXA4 (Homo sapiens, UniProt Q00056 201-287, W262R)
[4] = target: ALX4 (Homo sapiens, UniProt Q9H161 200-286)
Sequence of ALX4 (Q9H161 200-286): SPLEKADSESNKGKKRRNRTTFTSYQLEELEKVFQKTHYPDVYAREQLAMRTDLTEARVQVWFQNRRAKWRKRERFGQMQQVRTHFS

[5] = target: T2, VENTX (Homo sapiens, UniProt O95231 78-163, Y115F)
T2 sequence: T1 sequence with Y38F, Q44R

[6] = target: HOXB6 (Homo sapiens, UniProt P17509 132-218, K202E)
Sequence of HOXB6 (Homo sapiens, UniProt P17509 132-218, K202E) (P17509 132-218 K202E): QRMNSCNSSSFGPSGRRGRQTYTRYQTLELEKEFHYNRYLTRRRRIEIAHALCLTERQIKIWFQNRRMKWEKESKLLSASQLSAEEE

[7] = target: HOXA2 (Homo sapiens, UniProt O43364 129-215, R185T)
Sequence of HOXA2 (Homo sapiens, UniProt O43364 129-215, R185T) (O43364 129-215 R185T): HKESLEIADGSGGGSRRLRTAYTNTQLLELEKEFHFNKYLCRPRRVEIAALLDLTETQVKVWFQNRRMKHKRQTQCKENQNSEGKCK

[8] = target: HOXA4 (Homo sapiens, UniProt Q00056 201-287, R217L)
Sequence of HOXA4 (Homo sapiens, UniProt Q00056 201-287, R217L) (Q00056 201-287 R217L): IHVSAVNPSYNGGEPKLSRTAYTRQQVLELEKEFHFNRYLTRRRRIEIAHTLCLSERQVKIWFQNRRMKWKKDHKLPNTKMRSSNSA

[9] = target: HOXB4 (Homo sapiens, UniProt P17483 148-234, V174I)
Sequence of HOXB4 (Homo sapiens, UniProt P17483 148-234, V174I) (P17483 148-234 V174I): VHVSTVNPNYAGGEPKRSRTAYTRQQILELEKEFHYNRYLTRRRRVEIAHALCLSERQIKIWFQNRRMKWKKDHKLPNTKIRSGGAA

[10] = target: HOXA2 (Homo sapiens, UniProt O43364 129-215, R185K)
Sequence of HOXA2 (Homo sapiens, UniProt O43364 129-215, R185K) (O43364 129-215 R185K): as the sequence (O43364 129-215 R185T) above, with T57K counted along it

[11] = target: HOXA4 (Homo sapiens, UniProt Q00056 201-287)
Sequence of HOXA4 (Homo sapiens, UniProt Q00056 201-287) (Q00056 201-287): as the sequence (Q00056 201-287 R217L) above, with L17R counted along it

[12] = target: MSX2 (Homo sapiens, UniProt P35548 130-214)
Sequence of MSX2 (Homo sapiens, UniProt P35548 130-214) (P35548 130-214): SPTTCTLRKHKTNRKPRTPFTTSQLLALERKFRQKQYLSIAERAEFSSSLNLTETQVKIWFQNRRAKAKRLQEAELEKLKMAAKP

[13] = target: MSX2 (Homo sapiens, UniProt P35548 130-214, F161Y)
Sequence of MSX2 (Homo sapiens, UniProt P35548 130-214, F161Y) (P35548 130-214 F161Y): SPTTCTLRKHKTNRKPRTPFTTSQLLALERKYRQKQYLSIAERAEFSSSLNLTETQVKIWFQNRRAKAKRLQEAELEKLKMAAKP

[14] = target: VAX1 (Homo sapiens, UniProt Q5SQQ9 86-172, T142I)
Sequence of VAX1 (Homo sapiens, UniProt Q5SQQ9 86-172, T142I) (Q5SQQ9 86-172 T142I): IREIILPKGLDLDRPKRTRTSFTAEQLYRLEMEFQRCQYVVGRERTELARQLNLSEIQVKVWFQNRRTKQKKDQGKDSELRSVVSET

[15] = target: HOXA4 (Homo sapiens, UniProt Q00056 201-287, W262F)
Sequence of HOXA4 (Homo sapiens, UniProt Q00056 201-287, W262F) (Q00056 201-287 W262F): as the sequence (Q00056 201-287 R217L) above, with L17R, W62F counted along it

[16] = target: VAX1 (Homo sapiens, UniProt Q5SQQ9 86-172, K157R)
Sequence of VAX1 (Homo sapiens, UniProt Q5SQQ9 86-172, K157R) (Q5SQQ9 86-172 K157R): as the sequence (Q5SQQ9 86-172 T142I) above, with I57T, K72R counted along it

[17] = target: HOXB6 (Homo sapiens, UniProt P17509 132-218)
Sequence of HOXB6 (Homo sapiens, UniProt P17509 132-218) (P17509 132-218): as the sequence (P17509 132-218 K202E) above, with E71K counted along it

[18] = target: PRRX1 (Homo sapiens, UniProt P54821 80-166, F113S)
Sequence of PRRX1 (Homo sapiens, UniProt P54821 80-166, F113S) (P54821 80-166 F113S): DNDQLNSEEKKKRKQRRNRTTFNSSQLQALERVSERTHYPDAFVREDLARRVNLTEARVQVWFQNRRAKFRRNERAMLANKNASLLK

[19] = target: T3, PAX4 (Homo sapiens, UniProt O43316 9-242, R200Q)
T3 sequence: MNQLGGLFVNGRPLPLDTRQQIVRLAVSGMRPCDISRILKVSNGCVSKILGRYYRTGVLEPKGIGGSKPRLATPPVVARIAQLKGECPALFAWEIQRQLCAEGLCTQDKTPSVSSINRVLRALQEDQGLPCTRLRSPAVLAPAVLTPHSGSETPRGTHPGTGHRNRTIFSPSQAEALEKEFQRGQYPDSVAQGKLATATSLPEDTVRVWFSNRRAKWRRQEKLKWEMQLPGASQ

[20] = target: PRRX1 (Homo sapiens, UniProt P54821 80-166)
Sequence of PRRX1 (Homo sapiens, UniProt P54821 80-166) (P54821 80-166): as the sequence (P54821 80-166 F113S) above, with S34F counted along it

Sequence of HOXA4 (Homo sapiens, UniProt Q00056 201-287, W262R) (Q00056 201-287 W262R): as the sequence (Q00056 201-287 R217L) above, with L17R, W62R counted along it
Sequence of HOXB4 (Homo sapiens, UniProt P17483 148-234) (P17483 148-234): as the sequence (P17483 148-234 V174I) above, with I27V counted along it

Sequence	binding signal [1]	binding signal [2]	binding signal [3]	binding signal [4]	binding signal [5]	binding signal [6]	binding signal [7]	binding signal [8]	binding signal [9]	binding signal [10]	binding signal [11]	binding signal [12]	binding signal [13]	binding signal [14]	binding signal [15]	binding signal [16]	binding signal [17]	binding signal [18]	binding signal [19]	binding signal [20]
GGCAATTA	13.1 upbm affinity estimate (log intensity, higher = more binding, comparable within an allelic series)	11.9 upbm affinity estimate (log intensity, higher = more binding, comparable within an allelic series)	10.5 upbm affinity estimate (log intensity, higher = more binding, comparable within an allelic series)	13.6 upbm affinity estimate (log intensity, higher = more binding, comparable within an allelic series)	11.8 upbm affinity estimate (log intensity, higher = more binding, comparable within an allelic series)	9.93 upbm affinity estimate (log intensity, higher = more binding, comparable within an allelic series)	13 upbm affinity estimate (log intensity, higher = more binding, comparable within an allelic series)	12.1 upbm affinity estimate (log intensity, higher = more binding, comparable within an allelic series)	13.6 upbm affinity estimate (log intensity, higher = more binding, comparable within an allelic series)	13.3 upbm affinity estimate (log intensity, higher = more binding, comparable within an allelic series)	13.7 upbm affinity estimate (log intensity, higher = more binding, comparable within an allelic series)	13.9 upbm affinity estimate (log intensity, higher = more binding, comparable within an allelic series)	13.6 upbm affinity estimate (log intensity, higher = more binding, comparable within an allelic series)	13 upbm affinity estimate (log intensity, higher = more binding, comparable within an allelic series)	11.4 upbm affinity estimate (log intensity, higher = more binding, comparable within an allelic series)	12.8 upbm affinity estimate (log intensity, higher = more binding, comparable within an allelic series)	12.2 upbm affinity estimate (log intensity, higher = more binding, comparable within an allelic series)	–	–	–
TCAATTAA	13.3 upbm affinity estimate (log intensity, higher = more binding, comparable within an allelic series)	12 upbm affinity estimate (log intensity, higher = more binding, comparable within an allelic series)	10.7 upbm affinity estimate (log intensity, higher = more binding, comparable within an allelic series)	14.1 upbm affinity estimate (log intensity, higher = more binding, comparable within an allelic series)	11.6 upbm affinity estimate (log intensity, higher = more binding, comparable within an allelic series)	9.94 upbm affinity estimate (log intensity, higher = more binding, comparable within an allelic series)	13.1 upbm affinity estimate (log intensity, higher = more binding, comparable within an allelic series)	12.4 upbm affinity estimate (log intensity, higher = more binding, comparable within an allelic series)	14 upbm affinity estimate (log intensity, higher = more binding, comparable within an allelic series)	13.2 upbm affinity estimate (log intensity, higher = more binding, comparable within an allelic series)	13.9 upbm affinity estimate (log intensity, higher = more binding, comparable within an allelic series)	13.9 upbm affinity estimate (log intensity, higher = more binding, comparable within an allelic series)	13.5 upbm affinity estimate (log intensity, higher = more binding, comparable within an allelic series)	13.1 upbm affinity estimate (log intensity, higher = more binding, comparable within an allelic series)	11.8 upbm affinity estimate (log intensity, higher = more binding, comparable within an allelic series)	13 upbm affinity estimate (log intensity, higher = more binding, comparable within an allelic series)	11.9 upbm affinity estimate (log intensity, higher = more binding, comparable within an allelic series)	11.3 upbm affinity estimate (log intensity, higher = more binding, comparable within an allelic series)	11.8 upbm affinity estimate (log intensity, higher = more binding, comparable within an allelic series)	13.5 upbm affinity estimate (log intensity, higher = more binding, comparable within an allelic series)
ATAATTGA	13 upbm affinity estimate (log intensity, higher = more binding, comparable within an allelic series)	–	10.6 upbm affinity estimate (log intensity, higher = more binding, comparable within an allelic series)	14 upbm affinity estimate (log intensity, higher = more binding, comparable within an allelic series)	–	10 upbm affinity estimate (log intensity, higher = more binding, comparable within an allelic series)	–	12 upbm affinity estimate (log intensity, higher = more binding, comparable within an allelic series)	13.7 upbm affinity estimate (log intensity, higher = more binding, comparable within an allelic series)	–	13.7 upbm affinity estimate (log intensity, higher = more binding, comparable within an allelic series)	13.8 upbm affinity estimate (log intensity, higher = more binding, comparable within an allelic series)	13.5 upbm affinity estimate (log intensity, higher = more binding, comparable within an allelic series)	–	11.3 upbm affinity estimate (log intensity, higher = more binding, comparable within an allelic series)	–	11.7 upbm affinity estimate (log intensity, higher = more binding, comparable within an allelic series)	11.5 upbm affinity estimate (log intensity, higher = more binding, comparable within an allelic series)	11.9 upbm affinity estimate (log intensity, higher = more binding, comparable within an allelic series)	13.5 upbm affinity estimate (log intensity, higher = more binding, comparable within an allelic series)
ACAATTAG	–	11.8 upbm affinity estimate (log intensity, higher = more binding, comparable within an allelic series)	–	–	11.6 upbm affinity estimate (log intensity, higher = more binding, comparable within an allelic series)	–	–	–	–	–	–	13.7 upbm affinity estimate (log intensity, higher = more binding, comparable within an allelic series)	13.3 upbm affinity estimate (log intensity, higher = more binding, comparable within an allelic series)	–	–	–	–	–	–	–
CCCAATTA	–	11.7 upbm affinity estimate (log intensity, higher = more binding, comparable within an allelic series)	–	13.9 upbm affinity estimate (log intensity, higher = more binding, comparable within an allelic series)	11.5 upbm affinity estimate (log intensity, higher = more binding, comparable within an allelic series)	–	12.5 upbm affinity estimate (log intensity, higher = more binding, comparable within an allelic series)	–	–	–	–	14 upbm affinity estimate (log intensity, higher = more binding, comparable within an allelic series)	13.7 upbm affinity estimate (log intensity, higher = more binding, comparable within an allelic series)	12.3 upbm affinity estimate (log intensity, higher = more binding, comparable within an allelic series)	–	12.6 upbm affinity estimate (log intensity, higher = more binding, comparable within an allelic series)	–	11.3 upbm affinity estimate (log intensity, higher = more binding, comparable within an allelic series)	11.9 upbm affinity estimate (log intensity, higher = more binding, comparable within an allelic series)	13.4 upbm affinity estimate (log intensity, higher = more binding, comparable within an allelic series)
AATTAGCA	–	11.7 upbm affinity estimate (log intensity, higher = more binding, comparable within an allelic series)	–	13.6 upbm affinity estimate (log intensity, higher = more binding, comparable within an allelic series)	11.5 upbm affinity estimate (log intensity, higher = more binding, comparable within an allelic series)	–	12.4 upbm affinity estimate (log intensity, higher = more binding, comparable within an allelic series)	–	–	13 upbm affinity estimate (log intensity, higher = more binding, comparable within an allelic series)	–	–	–	–	11.5 upbm affinity estimate (log intensity, higher = more binding, comparable within an allelic series)	–	–	11 upbm affinity estimate (log intensity, higher = more binding, comparable within an allelic series)	11.9 upbm affinity estimate (log intensity, higher = more binding, comparable within an allelic series)	13.2 upbm affinity estimate (log intensity, higher = more binding, comparable within an allelic series)
